{"source": "PubChem BioAssay (EPA / NIEHS)", "note": "Results filed as inconclusive are left out. Active and inactive are the calls of the source. Rule for the calls: active = hit-call score of the fitted dose curve at least 0.9, where 1 is the maximum; inconclusive = response in the unintended direction; inactive = score below 0.9."}
{"read-out": "Cytochrome P450 3A4 (Homo sapiens) (UniProt P08684)", "test": "CLD_CYP3A4_48hr: CellzDirect (CLD) Gene Expression Assay for xenobiotic metabolism (CYP3A4) at 48 hours (AID 2283698)", "description": "CLD_48hr is a cell-based, multiplexed-readout assay that uses hepatocyte, a human liver primary cell, with measurements taken at 48 hours after chemical dosing in a 96-well plate.CLD_CYP3A4_48hr is one of 16 assay component(s) measured or calculated from the CLD_48hr assay. It is designed to make measurements of mRNA induction, a form of inducible reporter, as detected with chemiluminescence signals by Quantitative Nuclease Protection Assay (qNPA) technology.Data from the assay component CLD_CYP3A4_48hr was analyzed at the endpoint, CLD_CYP3A4_48hr, in the positive analysis fitting direction relative to DMSO as the negative control and baseline of activity. Using a type of inducible reporter, gain-of-signal activity can be used to understand changes in the reporter gene as they relate to the gene CYP3A4. Furthermore, this assay endpoint can be referred to as a primary readout. To generalize the intended target to other relatable targets, this assay endpoint is annotated to the cyp intended target family, where subfamily is xenobiotic metabolism.\nHuman hepatocyte cultures were treated daily for two consecutive days with fresh dosing solutions containing appropriate concentrations of the 320 ToxCast chemicals (chemical identities were blinded to CellzDirect and other ToxCast collaborators), vehicle control (0.2% DMSO), and positive control inducers as summarized in Table 1. Due to the large number of treatment groups and chemicals examined, the ToxCast chemicals were divided into two groups (spanning two independent cultures of hepatocytes from separate donor preparations (Hu778: ToxCast plates 1 and 2; Hu776: ToxCast plates 3 and 4). Each preparation of human hepatocyte cultures was treated with respective vehicle control, medium only control, set of six positive controls/reference chemicals for the five hepatic receptor pathways, and a subset of eight of the ToxCast chemicals (indoxacarb, pyrithiobac-sodium, norflurazon, cyhalofop-butyl, methomyl, thiram, acetochlor, and propiconazole). These replicate data, coupled with internal replicates designed within the blinded ToxCast chemical library, provided additional data to evaluate interindividual differences between hepatocyte preparations and their potential impact on chemical profiles.Cell morphology and integrity were evaluated using phase-contrast microscopy as an indicator of hepatocyte cell health (Tyson & Green, 1987). Cultures for each treatment group (i.e., media, vehicle [0.2% DMSO], positive control inducers [multiple concentrations], and the ToxCast chemicals [multiple concentrations]) were observed and cell morphology was assessed relative to vehicle control cultures at each harvest time point (0, 6, 24, or 48 h). […] Images were evaluated at the conclusion of the study to assess changes in cell integrity and account for the effects of chemical exposure on uncharacteristic changes in concentration-dependent gene expression profiles. The results from these determinations of apparent cytotoxicity were annotated (yes/no) alongside the corresponding qNPA data for reference.At the conclusion of each treatment period, hepatocyte cultures (96-well) were washed with 1 volume of HBSS, lysed by addition of 25 ul ArrayPlate lysis buffer (HTG, Tucson, AZ), and 70 ul/well of Denaturation Oil, denatured by incubation at 95C for 10 min, and frozen at approximately -70C until analysis by nuclease protection assay (qNPA) (Roberts et al., 2007). For qNPA analysis, cell lysates were thawed at 50C for approximately 30 min, qNPA probes were added, and samples were incubated at 95C for 10 min to begin the detection process by denaturing the target RNA, dissociating the duplexes and secondary structure hybridization. At the conclusion of the hybridization period, S1 nuclease reagent was added to each sample to digest all nonprotected nucleotides at 50C for 60-90 min. […]"}
{"smiles": "CCCCN(CC)c1c([N+](=O)[O-])cc(C(F)(F)F)cc1[N+](=O)[O-]", "AC50": "6.48 µM (active)"}
{"smiles": "COc1cccc(C(=O)NN(C(=O)c2cc(C)cc(C)c2)C(C)(C)C)c1C", "AC50": "1.42 µM (active)"}
{"smiles": "CCOP(=S)(OCC)OC(Cl)C(Cl)(Cl)Cl", "note": "(stereo not given)", "AC50": "9.51 µM (active)"}
{"smiles": "CN(C)[C@@H]1C(=O)C(C(N)=O)=C(O)[C@@]2(O)C(=O)C3=C(O)c4c(O)cccc4[C@@](C)(O)[C@H]3[C@H](O)[C@@H]12", "outcome": "inactive"}
{"smiles": "O=[N+]([O-])c1cc(C(F)(F)F)c(Cl)c([N+](=O)[O-])c1Nc1ncc(C(F)(F)F)cc1Cl", "outcome": "inactive"}
{"smiles": "CN(C)NC(=O)CCC(=O)O", "outcome": "inactive"}
{"smiles": "CCCCOC(=O)c1ccccc1C(=O)O", "outcome": "inactive"}
{"smiles": "FC(F)C(F)(F)OCC(Cn1cncn1)c1ccc(Cl)cc1Cl", "note": "(stereo not given)", "AC50": "1.89 µM (active)"}
{"smiles": "CCc1cccc(C)c1N(C(=O)CCl)C(C)COC", "note": "(stereo not given)", "AC50": "3.97 µM (active)"}
{"smiles": "Cc1cc(C2CC2)nc(Nc2ccccc2)n1", "outcome": "inactive"}
{"smiles": "CC[C@H](C)[C@H]1O[C@]2(C=C[C@@H]1C)C[C@@H]1C[C@@H](C/C=C(\\C)[C@@H](O[C@H]3C[C@H](OC)[C@@H](O[C@H]4C[C@H](OC)[C@@H](NC)[C@H](C)O4)[C@H](C)O3)[C@@H](C)/C=C/C=C3\\CO[C@@H]4[C@H](O)C(C)=C[C@@H](C(=O)O1)[C@]34O)O2", "outcome": "inactive"}
{"smiles": "CC1=NNC(=O)N(/N=C/c2cccnc2)C1", "outcome": "inactive"}
{"smiles": "CN(C)C(=O)Nc1cccc(C(F)(F)F)c1", "AC50": "20 µM (active)"}
{"smiles": "CC(=NC#N)N(C)Cc1ccc(Cl)nc1", "outcome": "inactive"}
{"smiles": "COc1ccc(C(=CC(=O)N2CCOCC2)c2ccc(Cl)cc2)cc1OC", "AC50": "1.9 µM (active)"}
{"smiles": "C#CCC1=C(C)C(OC(=O)C2C(C=C(C)C)C2(C)C)CC1=O", "note": "(stereo not given)", "AC50": "14.1 µM (active)"}
{"smiles": "Nc1c(Cl)cc([N+](=O)[O-])cc1Cl", "outcome": "inactive"}
{"smiles": "Cc1ccn2nc(S(=O)(=O)Nc3c(F)cccc3F)nc2n1", "AC50": "3.97 µM (active)"}
{"smiles": "CCNc1nc(Cl)nc(NC(C)(C)C#N)n1", "AC50": "20 µM (active)"}
{"smiles": "COc1cc(OC)nc(Sc2cccc(Cl)c2C(=O)O)n1", "AC50": "35.2 µM (active)"}
{"smiles": "CNC(=O)ON=C(C)SC", "outcome": "inactive"}
{"smiles": "CCc1cccc(CC)c1N(COC)C(=O)CCl", "outcome": "inactive"}
{"smiles": "CCCOCC(=Nc1ccc(Cl)cc1C(F)(F)F)n1ccnc1", "AC50": "1.89 µM (active)"}
{"smiles": "CC(C)=CC1C(C(=O)OCN2C(=O)C3=C(CCCC3)C2=O)C1(C)C", "note": "(stereo not given)", "AC50": "0.152 µM (active)"}
{"smiles": "CNc1cnn(-c2cccc(C(F)(F)F)c2)c(=O)c1Cl", "AC50": "13.6 µM (active)"}
{"smiles": "CSC1=N[C@@](C)(c2ccccc2)C(=O)N1Nc1ccccc1", "outcome": "inactive"}
{"smiles": "CCCCSP(=O)(SCCCC)SCCCC", "AC50": "20 µM (active)"}
{"smiles": "CCC(=O)Nc1ccc(Cl)c(Cl)c1", "outcome": "inactive"}
{"smiles": "CCOP(=S)(OCC)SCCSCC", "AC50": "20 µM (active)"}
{"smiles": "CCOP(=S)(OCC)Oc1ccc([N+](=O)[O-])cc1", "AC50": "2.92 µM (active)"}
{"smiles": "CON=C(C(=O)OC)c1ccccc1CON=C(C)c1cccc(C(F)(F)F)c1", "AC50": "13.1 µM (active)"}
{"smiles": "CSc1nc(NC(C)C)nc(NC(C)C)n1", "AC50": "3.24 µM (active)"}
{"smiles": "CCCSP(=O)(OCC)Oc1ccc(Br)cc1Cl", "note": "(stereo not given)", "AC50": "7.57 µM (active)"}
{"smiles": "CCC(CC)Nc1c([N+](=O)[O-])cc(C)c(C)c1[N+](=O)[O-]", "AC50": "20 µM (active)"}
{"smiles": "CCOC(=O)COc1cc(-c2nn(C)c(OC(F)F)c2Cl)c(F)cc1Cl", "AC50": "4.37 µM (active)"}
{"smiles": "CCOC(=O)CC(SP(=O)(OC)OC)C(=O)OCC", "note": "(stereo not given)", "AC50": "20 µM (active)"}
{"smiles": "COP(=O)(OC)SCn1c(=O)oc2cc(Cl)cnc21", "outcome": "inactive"}
{"smiles": "CCOP(=O)(OCC)Oc1cc(C)nc(C(C)C)n1", "AC50": "20 µM (active)"}
{"smiles": "COP(=O)(OC)OC(Br)C(Cl)(Cl)Br", "note": "(stereo not given)", "outcome": "inactive"}
{"smiles": "N#CSCSC#N", "outcome": "inactive"}
